From the supplement of paper PMC6555819

Experiments:
Experiment in all cases: PBM binding z-score (relative to random genomic background probes); higher = stronger binding; sequences stand for … in GC…GCGATTGACAGCGTAGAATGAAGG
[1] = system: PPARg:RXRa DBDmut IVT, anti-RXR (DBD mutation: RXRa K156A/R161A, NR concentration 270 nM, RXRa partner concentration 90 nM)
Summary of the method: (§1)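 Binding buffer was PBS pH 7.4 with 2% milk, 0.02% Triton X-100, 1 mM DTT, 0.2 mg/mL BSA and 0.4 mg/ml salmon testes DNA. In it, ligand-free nuclear receptor dimers were incubated 1 h on custom Agilent 4×180K protein-binding microarrays carrying double-stranded probes. Antibodies against each partner (one per run) detected binding, and z-scores were calculated against random background probes after regression normalization of scanned fluorescence.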

[2] = system: PPARg:RXRa IVT, anti-PPARg (NR concentration 270 nM, RXRa partner concentration 90 nM)
Summary of the method: as §1

[3] = system: PPARg DBDmut:RXRa IVT, anti-PPARg (DBD mutation: PPARg1 K132A/R137A, NR concentration 270 nM, RXRa partner concentration 90 nM)
Summary of the method: as §1

[4] = system: PPARg DBDmut IVT, anti-PPARg (DBD mutation: PPARg1 K132A/R137A, NR concentration 270 nM)
Summary of the method: as §1

[5] = system: PPARg homodimer (NR concentration 180 nM)
Summary of the method: as §1

[6] = system: PXR:RXRa (NR concentration 270 nM, RXRa partner concentration 90 nM)
Summary of the method: as §1

[7] = system: PXR homodimer (NR concentration 270 nM)
Summary of the method: as §1

[8] = system: RARa:RXR (NR concentration 270 nM, RXRa partner concentration 90 nM)
Summary of the method: as §1

[9] = system: RARa homodimer (NR concentration 270 nM)
Summary of the method: as §1

[10] = system: RARb:RXRa (NR concentration 270 nM, RXRa partner concentration 90 nM)
Summary of the method: as §1

Sequence	PBM binding z-score [1]	PBM binding z-score [2]	PBM binding z-score [3]	PBM binding z-score [4]	PBM binding z-score [5]	PBM binding z-score [6]	PBM binding z-score [7]	PBM binding z-score [8]	PBM binding z-score [9]	PBM binding z-score [10]
GCTTGTAGATCAAGGTTAAGTAAGACTAAGCTAA	1.5	1.73	-0.282	0.512	-0.0519	0.746	-0.237	0.964	-0.148	0.875
GCTACTAGGTCAGGTTGGTCAGCTAACGGGTACG	7.04	6.37	0.412	0.27	1.12	0.422	-0.0861	0.74	0.258	3.26
TATACAGGGTCAACGGCCAGAGTACGAATGTCGA	2.91	4.6	4.74	3.03	4.05	3.93	0.74	5.15	1.33	4.52
TGTCAAAGTTCAAAGGTATCGTAAGTATCCACAC	-0.2	3.95	0.81	1.08	2.53	5.14	4.92	4.95	1.12	4.91
AGAATGAGGTTACGATCAGGGAAACAGAATACAT	3.35	3.6	1.79	0.837	0.684	1.19	0.235	1.92	0.462	2.16
CAAACTAGGTCAAAGGTCGAAGTCGAGCCAACCA	8.87	9.27	5.32	3.95	3.95	5.77	0.27	8.46	0.524	4.71
GGAACGTGGGCAAAGTTGATAGCATCTGTCGACG	-0.0354	0.169	-0.243	-0.6	0.0888	-0.428	-0.473	-0.469	-0.252	0.113
GGAGACAGGTGAAACGCAGGTAACTCAGGGTGGC	0.957	0.901	-1.26	-0.98	-0.102	-0.298	-0.332	0.137	-0.68	0.904
CCTTGTTGGTCAAGGTCACACACGCTATAGGTAC	2.48	3.71	1.18	0.66	2.49	4.23	1.5	4.45	1.4	4.3
TCTTGTAGATCATCAGGTTAAGAAAGCTGGCCAA	2.18	1.18	1.16	0.736	0.119	0.47	-0.117	0.63	0.422	0.398
CCGACTGGGGCATAAGCTTACCATAAGCCAGCCC	2.59	1.57	-1.09	-1.16	-0.394	-0.775	-0.649	-0.694	-0.632	-0.11
GGAACGAGGGCATTCGAGTTGATGGCATGGCGAT	3	2.1	-0.485	-0.554	-0.644	3.26	1.55	0.115	-0.893	1.6
CATACAGGGTCAGCTAGGCCAGTGTAGGGACGGC	1.02	2.44	0.598	0.349	1.32	1.78	-0.247	3.02	-0.155	3.98
ATCTCTAGTTAAAGTTCAGTGAAAGATCGATAGA	0.143	0.671	0.424	1.48	2.14	2.29	2.21	1.41	2.45	2.61
CGTCAAAGTTCAGCTAAGGTAACGTAAAGCACGC	0.23	1.25	0.517	-0.309	1.44	4	1.56	3.29	1.13	4.65
CGTCCATGGTCATAGGAGGTCAGTGAAGACAGAT	0.484	2.01	-0.127	-0.368	2.09	3.77	0.616	2.79	0.333	2.91
GCTAGCAGGCGATTTGGGTCACTCAATGACGGGC	1.67	2.53	-0.476	-0.307	-0.254	0.00388	-0.474	0.575	-0.848	0.752
AAGACAGGGTCACTAGGCCAGAGTAGGTACGAAT	3.14	5.06	0.632	0.999	1.27	2.89	0.212	4.16	-0.193	4.21
TGTCAAAGTTCAACGGTAACGTAAGTATCCACAC	0.0114	4.34	1.07	1.67	3.02	4.77	3.78	4.08	1.62	5.03
CTACCAAGGTGAACCAGGTCGTTGATTACTATTC	2.39	3.12	-0.252	0.258	1.51	1.93	0.659	2.14	-0.266	1.92
TATACAGGGTCAAAGGCCCGAGTACGAATGTCGA	1.95	4.09	1.37	0.769	1.13	3.57	0.0932	4.41	0.102	4.33
CGTCCAAGGTCAGGGAGGTCAGTGAATGCCGAGT	2.94	3.53	-0.257	-1.31	4.71	6.02	10.3	5.53	2.15	5.33
CCTACTGGGCCACGAAAGGTCATTGGTTCAGTGA	5.54	5.88	-0.165	-0.319	3.95	5.47	3.04	5.74	0.693	3.96
GCTTGTAGATCAAGGTTGAGAAAGACTAAGCTAA	0.308	0.797	-0.562	-0.558	-0.108	-0.354	-0.235	-0.162	-0.337	-0.367
